Screening data: PubChem BioAssay, Broad Institute
The sample as a whole holds a higher share of hits than the screen did.
Tgondii IFNg = T. gondii growth inhibition with IFN-gamma, primary screen, cell-based; AID 1259416, 2018; 3.8% of 69,000 active; activity change, negative = inhibition, % (no concentration beside the values); Toxoplasma gondii growth in IFN-gamma-treated host cells; hits give low values; in the data active = activity change below about -70%, passing the limit was not always enough;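 note: host cells are HeLa cells infected with Toxoplasma gondii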
* marks the source's active call; other numbers are inactive results.

Results for CCN(CC)C(=O)c1cc(=O)n(CC(=O)Nc2ccccc2F)c2ccccc12 ?
Tgondii IFNg: 12

How did O=S(=O)(Nc1ccccc1N1CCOCC1)c1cc(Cl)sc1Cl do in these assays?
Tgondii IFNg: -85*

Results for O=c1[nH]cc(Nc2ccccc2)c(=O)[nH]1 ?
Tgondii IFNg: 27

How did CC(C)Nc1nc2c(cc1C(=O)N(C)C)CCN(S(=O)(=O)C1CC1)CC2 do in these assays?
Tgondii IFNg: -2

Results for Cc1ccnc(SCc2cc(=O)c3c(=O)n(-c4nc(C)cc(C)n4)[nH]c3[nH]2)n1 ?
Tgondii IFNg: 30

How did COC(=O)c1coc(CN2CCC(N3CCCC3=O)CC2)n1 do in these assays?
Tgondii IFNg: -1

How did C#C[C@]1(O)CCC2C3CCc4cc(OC5CCCC5)ccc4C3CC[C@@]21C (some centres undefined) do in these assays?
Tgondii IFNg: -6

Results for CCOc1ccc(C(=O)NCCc2sc(-c3ccc(C)cc3)nc2C)cc1 ?
Tgondii IFNg: 2

What do the screens show for `CC(C)(c1ccc(OC(=O)c2ccco2)cc1)c1ccc(OC(=O)c2ccco2)cc1`?
Tgondii IFNg: -35

What do the screens show for `Cc1ccc(C)c(CNC(=O)c2nc(N3CCOCC3)c3ccccc3n2)c1`?
Tgondii IFNg: -87*

What do the screens show for `C[C@H]1CN([C@@H](C)CO)C(=O)Cc2cc(NC(=O)C3CCCCC3)ccc2O[C@@H]1CN(C)Cc1ccc(Cl)c(Cl)c1`?
Tgondii IFNg: -40

What do the screens show for `Cc1nc(-c2ccc(Cl)cc2)sc1CCNC(=O)c1c(F)cccc1F`?
Tgondii IFNg: -46

What do the screens show for `CCc1nc(OCC(=O)Nc2ccc(C(C)C)cc2)c2ccccc2n1`?
Tgondii IFNg: 5

Results for CCOC(=O)c1nc(Nc2ccc(OC)c(Cl)c2)c2ccccc2n1 ?
Tgondii IFNg: -77*

How did COc1ccc2c(OCc3nnc4ccc(-c5ccccc5)nn34)ccnc2c1 do in these assays?
Tgondii IFNg: -5

How did CC(=O)NCCc1csc(-c2ccc(F)cc2)n1 do in these assays?
Tgondii IFNg: 39

How did CCc1cccc(NC(=O)c2nc(Nc3ccc(C)cc3)c3ccccc3n2)c1 do in these assays?
Tgondii IFNg: 88

How did O=C(Nc1ccc2c(c1)CN(Cc1ccccc1)C2)c1nc2ncccn2n1 do in these assays?
Tgondii IFNg: -77*

Results for CCN1c2cc(C)ccc2-n2cccc2C12CCN(C(=O)Nc1ccc(F)cc1)CC2 ?
Tgondii IFNg: -96*

How did COc1ccc(N2CCN(C(=O)c3cc4cccnc4n(Cc4ccc(F)cc4)c3=O)CC2)cc1 do in these assays?
Tgondii IFNg: 33

Results for COc1cccc(S(=O)(=O)Nc2ccc3c(c2)C(=O)N(C)C[C@@H](OC)[C@@H](C)CN(Cc2ccccc2F)[C@H](C)CO3)c1 ?
Tgondii IFNg: -53

Results for Cc1ccc(-c2nnc(C3CCC(CNC(=O)CCc4c(C)noc4C)CC3)o2)cn1 (centres undefined) ?
Tgondii IFNg: 25

Results for Cc1cccc(NC(=O)C(=O)NCCc2csc(-c3ccc(C(F)(F)F)cc3)n2)c1 ?
Tgondii IFNg: 137

Results for O=C(CSc1nc2ccccc2s1)N1CCN(S(=O)(=O)c2ccccc2)C1 ?
Tgondii IFNg: 5

How did Cc1noc(C)c1C(=O)NC1CCC2(CCC(=O)N2CC(C)C)CC1 (centres undefined) do in these assays?
Tgondii IFNg: 56

How did CN(C)CCO[C@H]1CN(Cc2ccoc2)[C@H]2COC[C@@H]12 do in these assays?
Tgondii IFNg: 78

What do the screens show for `CCc1nnc(-c2ccc(OC)c(NC(=O)C(c3ccccc3)N3CCCCC3)c2)o1` (centres undefined)?
Tgondii IFNg: 1

Results for O=c1ccc2cc(S(=O)(=O)N3CCCC3)ccc2[nH]1 ?
Tgondii IFNg: inactive

Results for CCN1C(=O)CCc2cc(NC(=O)/C=C/c3ccccc3)ccc21 ?
Tgondii IFNg: -83*

Results for Cc1cc(C)nc(N2CCC(CNC(=O)CCCc3c[nH]c4ccccc34)CC2)n1 ?
Tgondii IFNg: -9

What do the screens show for `CN(C)C(=O)c1cc2cccnc2n(Cc2ccc(F)cc2)c1=O`?
Tgondii IFNg: 24

What do the screens show for `CN(C)C1CCN(C(=O)c2cnc(-c3noc4cc(-c5ccccc5)ccc34)s2)CC1`?
Tgondii IFNg: -12

How did CN1C[C@@H](N)C[C@H]1C(=O)NCc1cccc(-n2cccn2)c1 do in these assays?
Tgondii IFNg: -7

How did Cc1cc(C)n(-c2nnc(-c3ccccc3)c(-c3ccccc3)c2-c2ccccc2)n1 do in these assays?
Tgondii IFNg: -22

Results for CCOc1ccc(-c2cc3c(=O)n(Cc4nc(-c5ccc(OC(C)C)cc5)oc4C)ccn3n2)cc1 ?
Tgondii IFNg: 81

What do the screens show for `O=C(Cn1ncc2c(N3CCCCC3)ncnc21)NCc1cccc(Br)c1`?
Tgondii IFNg: -50

What do the screens show for `O=S(=O)(Cc1ccccc1)N1CCCC1c1ccccn1` (centres undefined)?
Tgondii IFNg: 5

Results for CCOc1ccc(CC(=O)NCCc2sc(-c3ccc(F)cc3)nc2C)cc1 ?
Tgondii IFNg: -93*

How did CCN(C)S(=O)(=O)c1csc(C(=O)Nc2ccc(C)cc2)c1 do in these assays?
Tgondii IFNg: -69

How did O=c1c(N2CCCCC2)c(N2CCCCC2)c1=O do in these assays?
Tgondii IFNg: -14

How did Cc1cccc(-c2nc(Cn3nnc(C(=O)NCc4cccc(Cl)c4)c3C)c(C)o2)c1 do in these assays?
Tgondii IFNg: -97*

What do the screens show for `CCc1ccc(S(=O)(=O)Nc2ccc3c(c2)CCC(=O)N3CC(C)C)cc1`?
Tgondii IFNg: -90*

Results for O=C(CN1CCCC1Cn1cccn1)Nc1nc(-c2ccc(F)cc2)cs1 (centres undefined) ?
Tgondii IFNg: -77*

Results for CNCCC=C1c2ccccc2C=Cc2ccccc21 ?
Tgondii IFNg: 16

How did COc1cccc(-c2ccc3c(c2)O[C@H](CN(C)Cc2cccnc2)[C@@H](C)CN([C@@H](C)CO)S3(=O)=O)c1 do in these assays?
Tgondii IFNg: -64

What do the screens show for `Cc1nc2c(C)cccc2cc1C(=O)N1CCC(c2cc(CC(=O)O)[nH]n2)CC1`?
Tgondii IFNg: -20

Results for Cc1cccc(CN(Cc2ccccc2)C(=O)c2ccc3nc(C(F)(F)F)[nH]c3c2)n1 ?
Tgondii IFNg: 5

What do the screens show for `CSc1ccc(C2c3[nH]c4ccccc4c3CCN2C(=O)Cc2cccs2)cc1` (centres undefined)?
Tgondii IFNg: -69

How did O=C(NCCc1csc(-c2ccc(F)cc2)n1)C12CC3CC(CC(C3)C1)C2 do in these assays?
Tgondii IFNg: -11

What do the screens show for `Cc1ccsc1S(=O)(=O)N1CC[C@@](C)(O)[C@@H](CC(C)C)C1`?
Tgondii IFNg: -13

What do the screens show for `CCNC(=O)c1noc(-c2cc(C(C)C)c(O)cc2O)c1-c1ccc(CN2CCOCC2)cc1`?
Tgondii IFNg: -88*

How did O=C1CCCCN1CCC(=O)N(Cc1ccsc1)CC1CCCO1 (centres undefined) do in these assays?
Tgondii IFNg: -39

Results for C=CCN(Cc1cccc(OC)c1)C(=O)c1cc2cccnc2nc1C ?
Tgondii IFNg: 72

How did COc1ccc(C(=O)N2CCN(c3cnn(C)c(=O)c3Cl)CC2)cc1OC do in these assays?
Tgondii IFNg: 0

Results for Cc1nc(-c2cccc(F)c2)sc1CCNC(=O)C(=O)Nc1ccc(F)c(Cl)c1 ?
Tgondii IFNg: 38

Results for Cc1cc(C)c(NC(=O)c2nnn(Cc3nc(-c4ccc(Cl)cc4)oc3C)c2C)c(C)c1 ?
Tgondii IFNg: -48

How did Cc1cnc(N2CCc3ncnc(C)c3CC2)nc1 do in these assays?
Tgondii IFNg: 13

Results for Cc1ccc(Nc2cc(C)nc3c(C)cccc23)cc1 ?
Tgondii IFNg: -59
